# In all, about 50,000 compounds went through this assay and about 800 (1.6%) showed an effect of 50% or more. For the sample, strong results were picked, then their nearest neighbours and some compounds at random.
# Biological target: Bcl-2-like protein 10 (Homo sapiens) (UniProt Q9HD36)
# Assay: TR3 peptide-Bcl-B binding displacers, biochemical primary FP assay, phenotype converters (AID 1240);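 further: 0% = Bcl-B with tracer peptide and DMSO and 100% = tracer peptide lacking Bcl-B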
# Conditions: GST-Bcl-B / FITC-TR3 peptide fluorescence polarization; stronger effect = higher value; compound at 3.75 mg/L
# Sequence of Bcl-2-like protein 10 (Homo sapiens) (Q9HD36 whole entry, looked up): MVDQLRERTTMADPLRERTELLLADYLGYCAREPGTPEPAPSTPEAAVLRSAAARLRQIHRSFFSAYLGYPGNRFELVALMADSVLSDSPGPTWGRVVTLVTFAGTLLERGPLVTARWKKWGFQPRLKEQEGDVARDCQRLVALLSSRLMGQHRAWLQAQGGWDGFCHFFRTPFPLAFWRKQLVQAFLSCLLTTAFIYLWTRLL
row,Structure (SMILES),displacement [%]
1,Cc1ccc(-c2nc3ccccc3[nH]2)s1,0.7
2,Cc1sc(NC(=O)c2ccc(Br)o2)c(C(N)=O)c1C,10
3,O=C(Nc1ccccc1I)C1CC(=O)N(c2ccc(Br)cc2)C1 (stereo not given),-26
4,O=C(O)c1ccc2c(c1)C(=O)N(c1ccc(-c3nnc(-c4ccccc4)o3)cc1)C2=O,9
5,O=C(Nc1cccc2nsnc12)c1ccco1,4
6,Cc1ccc2c(c1)C1C=CCC1C(C(=O)O)N2 (stereo not given),142
7,O=S(=O)(c1ccc2ccccc2c1)N(CC(O)CN1CCOCC1)c1ccccc1 (stereo not given),-0.7
8,Cc1ccsc1/C=C(/C#N)c1nc(-c2ccc(Cl)cc2)cs1,81.1
9,COc1ccc(C2C(C(=O)OC(C)C)=C(C)N=c3s/c(=C/c4c[nH]c5ccccc45)c(=O)n32)cc1 (stereo not given),99.1
10,CCc1nc2ccccc2n1CC(O)COC1CCCCC1 (stereo not given),-10.7
11,COc1cccc(/C=C2\SC(=S)N(C3CCCCC3)C2=O)c1O,-3.3
12,Oc1ccccc1N=Cc1c(O)c(I)cc2oc3c(c12)CCCC3,130
13,O=C1C=CC(=O)N1c1ccc(Cl)cc1[N+](=O)[O-],-9
14,COc1c(Cl)cc(C(=O)Nc2cc(-c3nc4cc(Cl)ccc4o3)ccc2C)cc1Cl,7.7
15,O=c1c2ccccc2nc(/C=C/c2cccc([N+](=O)[O-])c2)n1-c1cccc2ccccc12,5
16,NC1=NC(=O)/C(=C/c2ccc(-c3ccc([N+](=O)[O-])cc3Br)o2)S1,-5.3
17,Cc1ccc(/C(O)=C2\C(=O)C(=O)N(c3nncs3)C2c2cccc(Br)c2)cc1 (stereo not given),18.7
18,CCOC(=O)c1sc(NC(=O)COc2ccc(Cl)cc2C)c(C(=O)OCC)c1C,-5.1
19,O=C1NC(=S)S/C1=C\c1ccc(Oc2ccc([N+](=O)[O-])cn2)cc1,61.8
20,Cc1ccc(OCC(=O)N2CCCc3ccccc32)c(C)c1,6
21,O=C1NC(=O)N(c2ccccc2F)C(=O)/C1=C/c1ccc(I)o1,34.5
22,O=C(Nc1ccc(I)cc1)/C(=C\c1cccc([N+](=O)[O-])c1)NC(=O)c1cccs1,-0.6
23,CCOC(=O)c1c(NC(=O)c2ccc(OC(C)C)c(OCC)c2)sc2ccccc12,80
24,COC(=O)c1cc(-c2cccs2)nc2ccc(Br)cc12,104
25,O=C(CSc1nc2ccc([N+](=O)[O-])cc2s1)N1CCOCC1,1.4

row,Structure (SMILES),displacement [%]
1,O=C1C2C(c3ccccc3)C=CC(c3ccccc3)C2C(=O)N1Cc1ccc(F)cc1 (stereo not given),-7.7
2,O=S(=O)(c1ccc(Cl)cc1)n1cccc1,6.8
3,FC(F)(F)c1nc2ccccc2n1CC#CCn1c(C(F)(F)F)nc2ccccc21,-1.1
4,CC(=O)Oc1ccccc1/C=C1\C=C(c2ccc(Cl)cc2)OC1=O,108
5,O=C(c1ccc(F)cc1)N1CCN(c2cccc(Cl)c2)CC1,2.4
6,O=c1oc2ccc(Br)cc2cc1-c1csc(-c2cc3cc([N+](=O)[O-])ccc3oc2=O)n1,-5.4
7,O=C(O)CCCCCCCCCCN1C(=O)/C(=C/c2cccc(Br)c2)SC1=S,-3.4
8,CC(C)c1nnc(NC(=O)Nc2ccc(Cl)cc2)s1,2.3
9,COc1ccc(/C(N)=N/OC(=O)c2ccc(Cl)cc2)cc1,83.7
10,O=C(c1ccccc1)N1CC(=O)N2CCc3ccccc3C2C1 (stereo not given),1
11,CCOC(=O)C1=C(C)N=c2s/c(=C\c3ccc(N(C)C)cc3)c(=O)n2C1c1ccc(OC)c(OC)c1 (stereo not given),-38.5
12,COc1ccc(Br)cc1C(=O)Nc1ccc(-c2nc3ccccc3o2)cc1,134
13,O=C1OC(c2ccccc2F)=N/C1=C\c1cccc(I)c1,-0.4
14,Cc1c(Cl)cccc1NC(=O)C1c2ccccc2Oc2ccccc21,11.9
15,COc1ccc(C2CC(=O)C3=C(C2)Nc2ccccc2NC3c2cccc(OC)c2OC)cc1OC (stereo not given),-3.7
16,O=C1C(Cl)=C(Nc2ccccc2)C(=O)N1c1ccc(Br)cc1,6.4
17,CCOC(=O)C1=C(C)NC(=O)CC1c1ccccc1I (stereo not given),-10.7
18,COc1ccc(/C(O)=C/c2nc3ccccc3[nH]c2=O)cc1,6.8
19,COc1cc(C(=O)Nc2ccc(Br)cc2C(=O)c2cc(OC)c(OC)c(OC)c2)cc(OC)c1OC,22.3
20,NC1=NC(=O)/C(=C\c2ccc(-c3ccc([N+](=O)[O-])cc3)o2)S1,3.2
21,COc1ccc2nc(Nc3nc(C)cc(-c4ccccc4)n3)nc(C)c2c1,-14.2
22,CCN(CC)C(=O)c1cnn(-c2ccccc2)c1NC(=O)c1ccccc1Cl,9.1
23,Cc1cc(Cl)ccc1OCC(O)CN1C(C)CCCC1C (stereo not given),0.8
24,O=C1C2ON(c3ccccc3)C(c3ccccc3)C2C(=O)N1Cc1ccccc1 (stereo not given),5.9
25,COC(=O)C1=CN(Cc2ccc(OC)cc2)C=C(C(=O)OC)C1c1cccs1,2.9

row,Structure (SMILES),displacement [%]
1,CC1=CC(=O)C=C/C1=N\OS(=O)(=O)c1ccccc1,25.4
2,O=C1CCCCC1Oc1ccc2c(-c3ccccc3)cc(=O)oc2c1 (stereo not given),-9.6
3,CCc1ccccc1NC(=O)/C(C#N)=C/c1cn(CC(=O)Nc2ccccc2)c2ccccc12,-26.1
4,CCOC(=O)C1=C(C)N=c2s/c(=C\c3ccc(Br)o3)c(=O)n2C1c1cccc(OC)c1 (stereo not given),10.7
5,Cc1ccc(C(=O)NC(NC(=S)Nc2ccccc2Cl)C(Cl)(Cl)Cl)cc1 (stereo not given),-10.7
6,COc1ccc(OCC(=O)Nc2ccc(OC)c(OC)c2)cc1,-4.2
7,CCOC(=O)C(C(C)=O)c1cc(NS(=O)(=O)c2ccc(C)cc2)c2ccccc2c1NS(=O)(=O)c1ccc(C)cc1 (stereo not given),78.8
8,COc1ccc(C2=C/C(=C\c3ccc4c(c3)OCO4)C(=O)O2)cc1,117
9,O=C1NC(=S)N/C1=C/c1cccc(O)c1,-6.7
10,CC(=O)Oc1ccc(-c2cccc(C(=O)NC(CO)C(O)c3ccc([N+](=O)[O-])cc3)c2)cc1 (stereo not given),10.4
11,CC(C)NC(=O)C12CC3CC(C1)CC(C(=O)NC(C)C)(C3)C2,1.3
12,CCOc1cc(/C=C2\SC(=S)N(Cc3ccco3)C2=O)ccc1O,-18.8
13,Nc1ccc2[nH]nc3c2c1C(=O)c1ccccc1-3,104
14,CCOc1cc(/C=C2/C=C(c3ccc(OC)cc3)OC2=O)cc(I)c1OC,-6
15,O=C1OC(c2ccccc2F)=N/C1=C\c1ccc(Br)cc1,9
16,CCOC(=O)C1=C(C)N=c2s/c(=C\c3ccc(O)c(OC)c3)c(=O)n2C1c1ccc(N(C)C)cc1 (stereo not given),-13.9
17,COc1ccc(-n2nc3cc(C)c(NC(=O)c4ccco4)cc3n2)cc1,5.1
18,CC(=O)OC1(C#CCl)CCCCC1,-8.7
19,O=C(Cn1cc(/C=C2/C(=O)NC(=O)N(c3cccc(Cl)c3)C2=O)c2ccccc21)Nc1ccccc1,94.7
20,C=CCOc1ccc(Cl)cc1/C=C1/C(=N)N2N=C(CCC)SC2=NC1=O,-25.3
21,Cc1cc(C)c2oc(-c3ccc(C)c(NC(=O)c4ccc(Br)o4)c3)nc2c1,-3.8
22,Cc1cc(C=C2C(=O)c3ccccc3C2=O)c(C)n1-c1cccnc1,-15.5
23,COc1ccc(-c2nc3cc(N)ccc3o2)cc1OC,2.7
24,Cc1cc(=O)oc2cc(OCC(=O)OC(C)C)ccc12,1.9
25,Cc1cccc(C=Nc2ccc(O)cc2)c1,-8.4

row,Structure (SMILES),displacement [%]
1,CCOC(=O)C1=C(O)/C(=C/c2ccc(Cl)cc2)SC1=Nc1ccc([N+](=O)[O-])cc1,-7.6
2,CN1CCN(CC(=O)N2CCn3c4c(c5cc(C6CCCCC6)ccc53)CCCC42)CC1 (stereo not given),60.9
3,Cc1ccc(-c2ccc(C=C3C(=O)NC(=O)NC3=O)o2)c([N+](=O)[O-])c1,1.3
4,COc1ccc2c(c1)C1C=CCC1C(C(=O)O)N2 (stereo not given),150
5,O=C1CCCC2=C1C(c1ccc([N+](=O)[O-])cc1)C1=C(CCCC1=O)N2c1ccc(Cl)cc1,17.8
6,CCN1C(=O)c2cccc3c(NC(=O)c4ccc(S(=O)(=O)N5CCOCC5)cc4)ccc1c23,8.7
7,O=c1/c(=C/c2ccc(-c3ccc(Cl)cc3)o2)sc2nc3ccccc3n12,10.9
8,O=C1OC(c2ccc(F)cc2)=N/C1=C\c1ccc(Cl)cc1,4.3
9,CCn1c2ccccc2c2cc(NC(=O)Cc3ccc(OC)c(OC)c3)ccc21,-5.2
10,NC1=NC(=O)/C(=C/c2ccc(Cl)cc2)S1,57.4
11,CCOc1cc(/C=C2\C(=O)NC(=O)N(c3cc(C)cc(C)c3)C2=O)cc(Cl)c1O,11.4
12,Cc1ccc(-c2nc(N/N=C/c3ccccc3)c3ccccc3n2)cc1,6.7
13,Cn1c(/C=C/c2ccc3c(c2)OCO3)nc2ccccc2c1=O,1.3
14,COc1cccc(C(=O)Nc2ccc(-c3nc4ccccc4o3)c(O)c2)c1,-23.2
15,COc1cc(/C=C2/SC(NC(C)=O)=NC2=O)cc(OC)c1OC,31.2
16,Cc1ccc(N2C(=O)NC(=O)/C(=C\c3ccc(N4CCCCC4)o3)C2=O)cc1,-139
17,N/C(=N\OC(=O)c1ccc(Br)cc1)c1ccc(Cl)cc1,2.2
18,Cc1ccc(C(C)C)c(OCC(=O)Nc2ccc(NC(=O)c3ccccc3Cl)cc2)c1,-2.1
19,N#Cc1ccccc1N=C1CCCN1Cc1ccccc1,17.4
20,NC(=O)c1c(NC(=O)Nc2ccc(Cl)cc2)sc2c1CCCC2,0.8
21,O=C1/C(=C/c2ccccc2)SC(=S)N1c1ccccc1Cl,-7.4
22,CCOc1ccc2nc(NC(=O)c3ccccc3C(=O)O)sc2c1,-7
23,CNc1ccc2[nH]nc3c2c1C(=O)c1ccccc1-3,173
24,COC(=O)c1cnn2c1NC(c1ccccc1)CC2C(F)(F)F (stereo not given),6.5
25,Cc1no[n+]([O-])c1COc1ccccc1/C=C1\N=C(c2ccccc2)OC1=O,-3.2
